“And” between values parts separate entries of the source, which are not always exact repeats. Equal entries are not always repeated. Inconclusive results are not listed. Where a structure was tested more than once in an assay, its records may differ in their call. The source made the active and inactive calls. How the source made its calls: active means hit-call score of the fitted dose curve at least 0.9, where 1 is the maximum; inconclusive means response in the unintended direction; inactive means score below 0.9.
experiment: CCTE_Simmons_CellTiterGLO_HEK293T: Viability Assessment in CCTE's Assays for Thyroperoxidase (TPO) Inhibition, Simmons Lab (AID 2283665);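 on AC50: cells exposed to compound for 24 h before readout; actives reduce ATP signal below DMSO vehicle meaning cytotoxicity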
Protocol: CCTE_Simmons_CellTiterGLO_HEK293T is a cell-based, single-readout assay that uses HEK293T, a human kidney cell line, with measurements taken at 24 hours after chemical dosing in a 384-well plate.CCTE_Simmons_CellTiterGLO_HEK293T is the assay component measured from the CCTE_Simmons_CellTiterGLO_HEK293T assay. It is designed to make measurements of ATP content, a form of viability reporter, as detected with bioluminescence signals by Luciferase-coupled ATP quantitation technology. This is a secondary cytotoxicity assay to CCTE_Simmons_AUR_TPO to estimate a cellular tolerance limit.Data from the assay component CCTE_Simmons_CellTiterGLO_HEK293T was analyzed at the endpoint, CCTE_Simmons_CellTiterGLO_HEK293T, in the positive analysis fitting direction relative to DMSO as the negative control and baseline of activity. Using a type of viability reporter, measures of ATP content for loss-of-signal activity can be used to understand the viability. This assay was run in parallel with aeid 1508 as a means of indicating the range of chemical cytotoxicity or reactivity. To generalize the intended target to other relatable targets, this assay endpoint is annotated to the cell cycle intended target family, where the subfamily is cytotoxicity.
Human HEK293T cells (GenHunter; Nashville, Tennessee) were seeded overnight in 384-well, solid white assay plates (Greiner, BioExpress) at a density of 10 000 cells per well in 65 ul Dulbecco's Modified Eagle Medium (Life Technologies; Carlsbad, California) supplemented with 1% fetal bovine serum (HyClone; Logan, Utah). Test compounds were administered using the HDRT as described earlier to achieve a 0.5% final DMSO concentration. Cells were then incubated at 37C for 24 hr in a humidified 5% CO2 incubator. Cell Titer Glo (Promega; Madison, WI) reagent (25 ul) was then added by the BioTek MicroFlo and microplates were incubated at room temperature in the dark for 20min. Plates were read on a plate reader (FLUOStar Optima) using an endpoint luminescence protocol (top read). Three biological replicates of technical singles were run for every chemical concentration tested. A titrated range of DCNQ served as a positive control on each plate of the cytotoxicity screening assay.Test chemicals were administered as a titrated series of 8 concentrations from 5 nM up to 87.5 uM [final] for 24 hours prior to single endpoint detection. Three biological replicates of technical singles were run for every chemical concentration tested. Dimethylsulfoxide [DMSO] was used as the vehicle control. Dichlone [DCNQ] was used as the positive control and was administered as a titrated series of 8 concentrations from 1 nM up to 100 uM [final].

Row | SMILES | outcome | AC50
1 | O=c1ccc(=O)[nH][nH]1 | inactive | 
2 | C=C(C)[C@H]1Cc2c(ccc3c2O[C@@H]2COc4cc(OC)c(OC)cc4[C@@H]2C3=O)O1 | inactive | 
3 | CCOC(=O)CC(SP(=O)(OC)OC)C(=O)OCC (configuration not stated) | inactive | 
4 | CCOP(=S)(OCC)Oc1ccc([N+](=O)[O-])cc1 | inactive | 
5 | COP(=O)(OC)SCn1c(=O)oc2cc(Cl)cnc21 | inactive | 
6 | CCOP(=S)(OCC)Oc1cc(C)nc(C(C)C)n1 |  | 83.2 µM (active)
7 | CCOP(=S)(OCC)OC(Cl)C(Cl)(Cl)Cl (configuration not stated) |  | 64.7 µM (active)
8 | CCCOCC(=Nc1ccc(Cl)cc1C(F)(F)F)n1ccnc1 |  | 21.3 µM (active)
9 | CN(C)[C@@H]1C(=O)C(C(N)=O)=C(O)[C@@]2(O)C(=O)C3=C(O)c4c(O)cccc4[C@@](C)(O)[C@H]3[C@H](O)[C@@H]12 | inactive | 5.47 µM (active) and 53.8 µM (active)
10 | COP(=O)(NC(C)=O)SC (configuration not stated) | inactive | 
11 | N#CSCSC#N |  | 9.47 µM (active)
12 | CCCSP(=O)(OCC)Oc1ccc(Br)cc1Cl (configuration not stated) |  | 41.5 µM (active)
13 | CCOP(=O)(SC(C)CC)N1CCSC1=O (configuration not stated) | inactive | 
14 | S=C1NCCN1 | inactive | 
15 | CCC(=O)Nc1ccc(Cl)c(Cl)c1 | inactive | 
16 | CC1(C(=O)Nc2ccc(O)c(Cl)c2Cl)CCCCC1 |  | 82.2 µM (active)
17 | CSC1=N[C@@](C)(c2ccccc2)C(=O)N1Nc1ccccc1 | inactive | 
18 | CCOP(=S)(Oc1cnc(C(C)(C)C)nc1)OC(C)C (configuration not stated) |  | 31.4 µM (active)
19 | CCC(=NOC/C=C/Cl)C1=C(O)CC(C2CCOCC2)CC1=O (configuration not stated) | inactive | 
20 | CCCSP(=O)(OCC)SCCC | inactive | 
21 | CCOP(=S)(OCC)Oc1ccc2c(C)c(Cl)c(=O)oc2c1 | inactive | 

From PubChem BioAssay (EPA / NIEHS)
